For six compounds, inhibition results are on record in ChEMBL document CHEMBL1961873, “Compounds: GSK PKIS; Assays: Nanosyn kinase panel” (2012).

Assay [1] has as its target Mitogen-activated protein kinase 3 (Homo sapiens) (UniProt P27361). The following applies: at 1 µM.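 Note: values are mean percent inhibition of MAPK3.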
The target of assay [2] is SRSF protein kinase 3 (Homo sapiens) (UniProt Q9UPE1). The note with it: at 0.1 µM.
Assay [3] shares this target. The following applies: at 1 µM.
Assay [4] addresses Mitogen-activated protein kinase 14 (Homo sapiens) (UniProt Q16539). The note with it: at 0.1 µM.
The target is the same in assay [5]. The note with it: at 1 µM.
The target in assay [6] is Mitogen-activated protein kinase 11 (Homo sapiens) (UniProt Q15759). The following applies: at 0.1 µM.
Mitogen-activated protein kinase 11 (Homo sapiens), sequence (Q15759 whole entry): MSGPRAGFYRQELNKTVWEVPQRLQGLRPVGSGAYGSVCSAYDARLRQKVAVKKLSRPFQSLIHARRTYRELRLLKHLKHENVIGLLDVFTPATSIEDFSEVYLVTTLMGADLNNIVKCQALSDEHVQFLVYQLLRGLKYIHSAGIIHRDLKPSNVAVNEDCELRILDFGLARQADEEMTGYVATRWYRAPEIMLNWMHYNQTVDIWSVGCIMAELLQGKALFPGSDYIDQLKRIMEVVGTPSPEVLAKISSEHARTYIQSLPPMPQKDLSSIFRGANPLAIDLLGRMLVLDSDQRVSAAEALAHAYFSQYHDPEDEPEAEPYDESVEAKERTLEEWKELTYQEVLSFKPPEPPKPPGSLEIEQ
Assay [7] shares this target. The following applies: at 1 µM.
Assay [8] deals with T1, Mitogen-activated protein kinase 13 (Homo sapiens) (UniProt O15264).
T1 sequence (whole entry): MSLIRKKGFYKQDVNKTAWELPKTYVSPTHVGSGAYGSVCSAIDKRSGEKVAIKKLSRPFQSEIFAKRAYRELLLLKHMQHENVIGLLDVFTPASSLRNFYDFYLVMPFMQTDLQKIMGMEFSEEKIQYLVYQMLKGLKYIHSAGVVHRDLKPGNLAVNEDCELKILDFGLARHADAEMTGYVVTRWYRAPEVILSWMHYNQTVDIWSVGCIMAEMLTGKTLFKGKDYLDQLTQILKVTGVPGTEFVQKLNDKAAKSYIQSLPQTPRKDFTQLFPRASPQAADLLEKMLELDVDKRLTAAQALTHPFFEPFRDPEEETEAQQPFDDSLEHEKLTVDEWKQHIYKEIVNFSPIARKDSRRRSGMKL
The note with it: at 0.1 µM.

Assay [9] addresses T1, Mitogen-activated protein kinase 13 (Homo sapiens). The following applies: at 1 µM.
In assay [10] the target is T2, Mitogen-activated protein kinase 12 (Homo sapiens) (UniProt P53778).
T2 sequence (whole entry): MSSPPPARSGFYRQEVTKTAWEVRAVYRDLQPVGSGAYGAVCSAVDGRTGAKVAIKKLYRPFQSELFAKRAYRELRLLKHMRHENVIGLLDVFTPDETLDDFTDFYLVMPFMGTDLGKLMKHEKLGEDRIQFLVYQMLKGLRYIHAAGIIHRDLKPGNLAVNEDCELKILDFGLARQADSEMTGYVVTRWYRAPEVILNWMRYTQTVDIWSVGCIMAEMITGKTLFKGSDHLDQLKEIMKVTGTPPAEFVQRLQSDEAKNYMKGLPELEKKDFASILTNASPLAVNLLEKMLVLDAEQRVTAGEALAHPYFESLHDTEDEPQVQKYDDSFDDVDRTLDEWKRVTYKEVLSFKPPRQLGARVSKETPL
The note with it: at 0.1 µM.

The target of assay [11] is T2, Mitogen-activated protein kinase 12 (Homo sapiens). The note with it: at 1 µM.
The target in assay [12] is SRSF protein kinase 1 (Homo sapiens) (UniProt Q96SB4). The note with it: at 0.1 µM.
SRSF protein kinase 1 (Homo sapiens), sequence (Q96SB4 whole entry): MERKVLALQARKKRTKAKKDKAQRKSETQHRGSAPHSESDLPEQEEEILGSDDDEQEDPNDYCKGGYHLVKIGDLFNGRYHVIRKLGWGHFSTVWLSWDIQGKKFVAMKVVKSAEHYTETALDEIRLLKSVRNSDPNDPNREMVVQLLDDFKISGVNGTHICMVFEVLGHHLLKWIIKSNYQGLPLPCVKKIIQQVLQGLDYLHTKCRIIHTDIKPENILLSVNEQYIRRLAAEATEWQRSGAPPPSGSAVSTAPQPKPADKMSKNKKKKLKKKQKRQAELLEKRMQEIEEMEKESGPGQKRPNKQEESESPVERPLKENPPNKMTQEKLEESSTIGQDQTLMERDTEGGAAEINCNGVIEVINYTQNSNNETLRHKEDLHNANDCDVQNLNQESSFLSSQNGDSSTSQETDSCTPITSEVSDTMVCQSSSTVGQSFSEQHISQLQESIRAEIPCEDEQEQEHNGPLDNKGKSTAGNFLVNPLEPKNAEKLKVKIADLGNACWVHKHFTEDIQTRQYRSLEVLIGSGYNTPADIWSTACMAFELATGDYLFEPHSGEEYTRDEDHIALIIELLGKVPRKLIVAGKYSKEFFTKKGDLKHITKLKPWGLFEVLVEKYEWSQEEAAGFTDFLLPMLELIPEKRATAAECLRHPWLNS
For assay [13] the target is unchanged. The following applies: at 1 µM.
For assay [14], the target named is Phosphatidylinositol 4,5-bisphosphate 3-kinase catalytic subunit alpha isoform (Homo sapiens) (UniProt P42336). The note with it: at 0.1 µM.
Phosphatidylinositol 4,5-bisphosphate 3-kinase catalytic subunit alpha isoform (Homo sapiens), sequence (P42336 whole entry, canonical isoform): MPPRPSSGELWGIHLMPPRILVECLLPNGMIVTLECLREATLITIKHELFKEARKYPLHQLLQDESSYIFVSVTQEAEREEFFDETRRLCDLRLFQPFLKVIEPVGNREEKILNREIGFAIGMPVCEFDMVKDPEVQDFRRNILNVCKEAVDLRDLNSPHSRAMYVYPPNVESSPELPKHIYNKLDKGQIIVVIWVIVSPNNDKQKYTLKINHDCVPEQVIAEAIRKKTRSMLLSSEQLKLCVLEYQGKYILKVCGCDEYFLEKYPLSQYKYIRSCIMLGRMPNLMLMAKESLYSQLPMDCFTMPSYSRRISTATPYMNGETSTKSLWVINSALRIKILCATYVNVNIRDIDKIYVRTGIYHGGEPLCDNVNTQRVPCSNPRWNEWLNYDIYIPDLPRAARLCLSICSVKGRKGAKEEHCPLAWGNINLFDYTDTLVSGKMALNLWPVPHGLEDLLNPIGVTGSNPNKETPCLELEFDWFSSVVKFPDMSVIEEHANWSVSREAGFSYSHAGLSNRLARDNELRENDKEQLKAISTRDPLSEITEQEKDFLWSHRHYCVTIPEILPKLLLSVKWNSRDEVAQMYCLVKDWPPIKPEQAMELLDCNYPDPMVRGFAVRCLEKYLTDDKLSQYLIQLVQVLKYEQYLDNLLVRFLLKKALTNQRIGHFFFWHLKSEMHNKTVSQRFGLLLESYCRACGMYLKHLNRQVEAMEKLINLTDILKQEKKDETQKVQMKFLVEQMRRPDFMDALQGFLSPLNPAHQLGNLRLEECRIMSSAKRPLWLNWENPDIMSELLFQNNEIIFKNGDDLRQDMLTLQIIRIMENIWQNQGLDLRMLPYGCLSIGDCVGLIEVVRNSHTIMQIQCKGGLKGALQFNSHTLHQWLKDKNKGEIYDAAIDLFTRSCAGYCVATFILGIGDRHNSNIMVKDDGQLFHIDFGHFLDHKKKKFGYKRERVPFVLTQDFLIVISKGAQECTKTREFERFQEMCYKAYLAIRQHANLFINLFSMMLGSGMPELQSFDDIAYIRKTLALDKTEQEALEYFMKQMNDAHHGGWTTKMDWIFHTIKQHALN
For assay [15] the target is unchanged. The note with it: at 1 µM.
Assay [16] deals with T3, Phosphatidylinositol 4,5-bisphosphate 3-kinase catalytic subunit delta isoform (Homo sapiens) (UniProt O00329).
T3 sequence (whole entry): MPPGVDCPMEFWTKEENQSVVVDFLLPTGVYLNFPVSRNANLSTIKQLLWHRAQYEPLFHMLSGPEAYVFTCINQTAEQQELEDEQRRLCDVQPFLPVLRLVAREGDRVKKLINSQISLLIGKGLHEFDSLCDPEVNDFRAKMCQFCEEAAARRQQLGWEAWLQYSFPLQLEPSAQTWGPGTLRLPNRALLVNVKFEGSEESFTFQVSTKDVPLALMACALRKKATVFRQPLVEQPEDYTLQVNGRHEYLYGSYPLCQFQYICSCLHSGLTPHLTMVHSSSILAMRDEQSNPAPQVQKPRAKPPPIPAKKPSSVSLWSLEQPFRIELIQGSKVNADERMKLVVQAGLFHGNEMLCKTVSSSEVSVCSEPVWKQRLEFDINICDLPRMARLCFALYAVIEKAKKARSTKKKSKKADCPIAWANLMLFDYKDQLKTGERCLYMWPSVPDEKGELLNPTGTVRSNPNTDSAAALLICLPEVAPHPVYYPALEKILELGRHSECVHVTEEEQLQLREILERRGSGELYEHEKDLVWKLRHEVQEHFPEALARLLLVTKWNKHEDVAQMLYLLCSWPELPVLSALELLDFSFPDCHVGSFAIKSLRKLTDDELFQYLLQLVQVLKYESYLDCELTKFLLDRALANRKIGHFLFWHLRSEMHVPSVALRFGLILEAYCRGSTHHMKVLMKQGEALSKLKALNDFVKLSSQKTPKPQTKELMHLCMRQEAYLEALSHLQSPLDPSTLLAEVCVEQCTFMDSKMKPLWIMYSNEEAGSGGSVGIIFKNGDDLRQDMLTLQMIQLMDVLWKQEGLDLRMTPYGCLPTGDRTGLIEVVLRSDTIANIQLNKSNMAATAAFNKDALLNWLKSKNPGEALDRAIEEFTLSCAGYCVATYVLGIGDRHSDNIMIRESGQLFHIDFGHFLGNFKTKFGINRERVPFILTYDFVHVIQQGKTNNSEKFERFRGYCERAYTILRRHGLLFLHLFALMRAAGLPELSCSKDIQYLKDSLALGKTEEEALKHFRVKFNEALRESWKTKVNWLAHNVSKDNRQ
The following applies: at 0.1 µM.

The target of assay [17] is T3, Phosphatidylinositol 4,5-bisphosphate 3-kinase catalytic subunit delta isoform (Homo sapiens). The note with it: at 1 µM.
Assay [18] concerns the target Phosphatidylinositol 4-kinase beta (Homo sapiens) (UniProt Q9UBF8). The note with it: at 0.1 µM.
For assay [19] the target is unchanged. The note with it: at 1 µM.
For assay [20], the target named is Sphingosine kinase 1 (Homo sapiens) (UniProt Q9NYA1). The note with it: at 0.1 µM.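 Note: mean percent inhibition of SPHK1 activity, measured within the GSK PKIS screening panel.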
Sphingosine kinase 1 (Homo sapiens), sequence (Q9NYA1 whole entry): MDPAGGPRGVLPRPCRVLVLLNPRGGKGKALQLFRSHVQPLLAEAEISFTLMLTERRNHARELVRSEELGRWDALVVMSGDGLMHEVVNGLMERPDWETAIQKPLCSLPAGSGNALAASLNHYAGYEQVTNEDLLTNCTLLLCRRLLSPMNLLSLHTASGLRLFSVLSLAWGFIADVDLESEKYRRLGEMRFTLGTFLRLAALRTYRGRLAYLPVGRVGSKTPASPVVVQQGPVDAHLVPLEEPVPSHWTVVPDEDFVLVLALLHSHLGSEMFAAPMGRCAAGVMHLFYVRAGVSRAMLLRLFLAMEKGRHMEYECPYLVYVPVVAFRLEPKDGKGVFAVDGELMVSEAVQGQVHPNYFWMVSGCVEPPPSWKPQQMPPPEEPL

Mitogen-activated protein kinase 14 (Homo sapiens), sequence (Q16539 whole entry): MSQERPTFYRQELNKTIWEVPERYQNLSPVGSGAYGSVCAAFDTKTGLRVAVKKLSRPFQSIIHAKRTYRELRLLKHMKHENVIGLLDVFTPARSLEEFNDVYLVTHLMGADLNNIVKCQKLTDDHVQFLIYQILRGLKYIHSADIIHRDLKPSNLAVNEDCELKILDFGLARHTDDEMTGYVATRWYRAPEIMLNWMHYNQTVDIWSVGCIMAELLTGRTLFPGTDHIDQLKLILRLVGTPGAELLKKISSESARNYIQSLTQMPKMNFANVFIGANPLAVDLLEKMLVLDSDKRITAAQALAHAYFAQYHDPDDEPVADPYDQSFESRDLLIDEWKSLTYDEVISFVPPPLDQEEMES
Phosphatidylinositol 4-kinase beta (Homo sapiens), sequence (Q9UBF8 2-816 limits assumed): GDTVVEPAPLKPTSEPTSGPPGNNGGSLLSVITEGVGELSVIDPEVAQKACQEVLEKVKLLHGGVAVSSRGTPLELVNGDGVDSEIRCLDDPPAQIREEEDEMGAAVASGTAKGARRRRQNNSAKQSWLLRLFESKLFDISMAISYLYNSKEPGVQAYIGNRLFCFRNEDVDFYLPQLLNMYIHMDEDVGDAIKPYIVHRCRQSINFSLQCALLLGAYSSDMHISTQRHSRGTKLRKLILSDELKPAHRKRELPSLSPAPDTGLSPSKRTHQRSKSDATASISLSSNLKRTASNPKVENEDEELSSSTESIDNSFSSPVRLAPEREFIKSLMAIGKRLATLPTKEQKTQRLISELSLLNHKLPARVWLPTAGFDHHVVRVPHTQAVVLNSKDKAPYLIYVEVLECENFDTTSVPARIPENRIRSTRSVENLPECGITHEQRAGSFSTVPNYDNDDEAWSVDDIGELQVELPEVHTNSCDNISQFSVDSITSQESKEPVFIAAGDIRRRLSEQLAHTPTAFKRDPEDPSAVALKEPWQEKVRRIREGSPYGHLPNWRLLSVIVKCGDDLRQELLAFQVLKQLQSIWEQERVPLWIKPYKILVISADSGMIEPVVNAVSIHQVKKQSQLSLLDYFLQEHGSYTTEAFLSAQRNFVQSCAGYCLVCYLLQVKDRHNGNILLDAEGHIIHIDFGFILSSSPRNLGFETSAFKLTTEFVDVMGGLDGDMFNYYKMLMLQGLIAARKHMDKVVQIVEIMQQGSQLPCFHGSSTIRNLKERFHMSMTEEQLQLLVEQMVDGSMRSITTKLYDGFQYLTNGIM
SRSF protein kinase 3 (Homo sapiens), sequence (Q9UPE1 whole entry): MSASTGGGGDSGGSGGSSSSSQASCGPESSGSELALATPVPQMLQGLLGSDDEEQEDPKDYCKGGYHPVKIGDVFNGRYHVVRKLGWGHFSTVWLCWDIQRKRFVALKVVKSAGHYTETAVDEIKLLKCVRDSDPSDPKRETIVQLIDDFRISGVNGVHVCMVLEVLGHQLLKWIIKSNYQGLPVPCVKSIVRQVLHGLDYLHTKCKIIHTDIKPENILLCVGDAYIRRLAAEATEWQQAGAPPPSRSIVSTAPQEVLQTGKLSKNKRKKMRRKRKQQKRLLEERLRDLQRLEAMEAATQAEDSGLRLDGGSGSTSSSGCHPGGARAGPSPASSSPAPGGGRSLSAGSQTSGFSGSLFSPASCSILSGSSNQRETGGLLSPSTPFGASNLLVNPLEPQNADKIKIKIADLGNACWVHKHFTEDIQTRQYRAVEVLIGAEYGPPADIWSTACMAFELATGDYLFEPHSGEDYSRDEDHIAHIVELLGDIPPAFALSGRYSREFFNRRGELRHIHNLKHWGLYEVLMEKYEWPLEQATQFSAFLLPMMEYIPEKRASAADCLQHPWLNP
Mitogen-activated protein kinase 3 (Homo sapiens), sequence (P27361 whole entry): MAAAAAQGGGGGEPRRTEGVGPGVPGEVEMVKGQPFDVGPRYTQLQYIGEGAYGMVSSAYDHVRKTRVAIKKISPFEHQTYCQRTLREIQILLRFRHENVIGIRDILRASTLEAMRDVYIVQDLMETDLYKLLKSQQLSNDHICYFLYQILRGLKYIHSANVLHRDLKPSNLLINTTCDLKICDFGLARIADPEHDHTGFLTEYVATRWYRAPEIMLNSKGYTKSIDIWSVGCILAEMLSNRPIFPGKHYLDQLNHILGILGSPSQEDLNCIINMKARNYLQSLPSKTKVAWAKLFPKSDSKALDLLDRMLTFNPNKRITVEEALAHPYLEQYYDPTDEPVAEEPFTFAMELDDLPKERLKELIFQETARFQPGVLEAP

For the compound `C#Cc1cccc(Nc2ncnc3ccc(OCCCCNCCS(C)(=O)=O)cc23)c1`, the inhibition (usually the relative decrease from the control value, in per cent) in [1] is 5.78%; in [2], -1.8%; in [3] it was -2.44%; in assay [4], 3.36%; in assay [5], 13.9%; in [6] it was 4.69%. The inhibition is 7.25% in [7]; 6.43% in [8]; 4.8% in [9]; 1.66% in [10]; 3.54% in [11]; -1.38% in assay [12]. The inhibition was -0.94% in assay [13]; 5% in assay [14]; 4.83% in assay [15]; 2.6% in assay [16]; 5.7% in assay [17]; -2.49% in [18]. Further, the inhibition is -1.03% in assay [19] and 5.65% in [20].
For `COc1cccc(/C=N/Nc2ncnc3c2cnn3-c2cccc(OC)c2)c1`, the inhibition was 2.47% in assay [1]; -1.31% in assay [2]; -0.75% in [3]; 5.18% in assay [4]; 5.34% in assay [5]; 2.68% in assay [6]. For the same compound, the inhibition was 2.6% in assay [7]; 4% in assay [8]; 4.61% in assay [9]; 3.43% in assay [10]; 4.21% in assay [11]; -3.08% in assay [12]. Further, the inhibition in [13] is -2.5%; in [14] it was 4.36%; in [15], 1.65%; in [16], 0.9%; in assay [17], 1.58%; in assay [18] it was 3.72%. Further, the values for the inhibition in assay [19] and in assay [20] were 2.27% and 2.07%, respectively.
As to `Nc1nccc(-c2c(-c3ccc(F)cc3)ncn2C2CCC(O)CC2)n1` (stereo not given), the inhibition in assay [1] stood at 0%; in assay [2], 1.14%; in assay [3] it was 0.84%; in assay [4], 70.8%; in [5], 92.5%; in [6], 14.9%. The inhibition in assay [7] was 62.2%; in assay [8] it was 0.18%; in [9], -2.89%; in assay [10], -3.41%; in assay [11], -0.94%; in assay [12], 1.95%. Besides, the inhibition in assay [13] is 4.67%; in assay [14], 16.6%; in assay [15] it was 3.18%; in assay [16] it was 3.72%; in assay [17], 7.23%; in assay [18] it was -6.38%. The inhibition was -0.81% in [19] and 0.34% in assay [20].
Regarding `NC(=O)c1cc(-c2ccncc2)cc(-c2ccccc2)c1N`, the inhibition in assay [1] is 5.5%; in [2], -0.96%; in [3], -0.93%; in assay [4], 6.9%; in [5] it was 14.9%; in assay [6], 6.98%. Moreover, the inhibition in [7] is 14.8%; in assay [8], 2.69%; in [9], 5.81%; in assay [10], 0.76%; in [11] it was 3.34%; in [12] it was -1.6%. For the same compound, the inhibition in assay [13] is -0.84%; in assay [14], 4.53%; in [15], 6.5%; in [16] it was 3.68%; in assay [17], 5.3%; in [18], 0.64%. The inhibition in [19] is 3.86%; in [20] it was -0.86%.
On to `CCN(CC)Cc1ccc(Nc2nccc(-c3cnn4ncccc34)n2)cc1`, for which the inhibition is 7.61% in [1]; -1.94% in assay [2]; -0.22% in [3]; 6.95% in assay [4]; 13.1% in assay [5]; 3.23% in [6]. In addition, the inhibition was 4.99% in [7]; 4.71% in [8]; 9.25% in [9]; 3.65% in assay [10]; 6.9% in assay [11]; -2.98% in assay [12]. Moreover, the inhibition was -1.36% in assay [13]; 3.82% in assay [14]; 11.4% in assay [15]; 6.31% in [16]; 40.2% in assay [17]; -2.34% in assay [18]. Further, the inhibition in [19] was 4.5%; in [20] it was 0.05%.
For `COc1cc2ncn(-c3cc(OCc4ccccc4C(F)(F)F)c(C(C)=O)s3)c2cc1OC`, the inhibition in assay [1] is 3.87%; in [2], -2.61%; in [3], 1.07%; in assay [4] it was 4.86%; in assay [5], 3.85%; in [6], 5.8%. Further, the inhibition in assay [7] was 4.79%; in assay [8], 2.82%; in [9], 2.04%; in assay [10], 2.87%; in assay [11], 2.91%; in assay [12], -0.85%. In addition, the inhibition in [13] is -1.87%; in [14] it was 1.72%; in assay [15], 2.65%; in assay [16], 1.03%; in assay [17], 1.51%; in [18] it was 1.58%. Further, the figures for the inhibition in assay [19] and in assay [20] were -4.62% and -1.64%, respectively.
